Data reported in PubChem BioAssay (NCI).
About 83,000 compounds went through this panel and 20% of them were active in at least one assay; those are over-represented in the sample as a whole.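 Assay: single dose, 48 h. Readout: percent growth (0 = no net growth; negative = cell death). Active: <10.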 Values without a mark were called inactive. Activity calls are given as the source filed them.

Experiments:
Assay in all cases: NCI-60 one-dose screen, 48 h (100 = growth as untreated, 0 = no growth, -100 = all killed)
Settings in all cases: 10 µM unless noted
RPMI-8226 leukemia = system: RPMI-8226 leukemia
OVCAR-8 ovarian = system: OVCAR-8 ovarian
OVCAR-5 ovarian = system: OVCAR-5 ovarian
OVCAR-4 ovarian = system: OVCAR-4 ovarian
SK-OV-3 ovarian = system: SK-OV-3 ovarian
IGROV1 ovarian = system: IGROV1 ovarian
OVCAR-3 ovarian = system: OVCAR-3 ovarian
HS 578T breast = system: HS 578T breast
NCI/ADR-RES ovarian = system: NCI/ADR-RES ovarian
BT-549 breast = system: BT-549 breast
MDA-MB-435 melanoma = system: MDA-MB-435 melanoma
SW-620 colon = system: SW-620 colon
MCF7 breast = system: MCF7 breast
HCT-116 colon = system: HCT-116 colon
HCC-2998 colon = system: HCC-2998 colon
KM12 colon = system: KM12 colon
T-47D breast = system: T-47D breast

Row | SMILES | growth (RPMI-8226 leukemia) | growth (OVCAR-8 ovarian) | growth (OVCAR-5 ovarian) [%] | growth (OVCAR-4 ovarian) | growth (SK-OV-3 ovarian) | growth (IGROV1 ovarian) | growth (OVCAR-3 ovarian) | growth (HS 578T breast) | growth (NCI/ADR-RES ovarian) | growth (BT-549 breast) | growth (MDA-MB-435 melanoma) | growth (SW-620 colon) | growth (MCF7 breast) | growth (HCT-116 colon) | growth (HCC-2998 colon) | growth (KM12 colon) | growth (T-47D breast)
1 | CN(C)c1ccc(C2Nc3ccccc3-n3cccc32)cc1 (stereo not given) | 80.2% | 94.5% | 72 | 87.1% | 104% | 55% | 92.8% | 95.5% | 105% | 99.8% | 96.5% | 97.6% | 38.4% | 97.4% | 85.2% | 97.7% | –
2 | N#Cc1ccc(NC(=O)Nc2ccc(Cc3ccc(NC(=O)Nc4ccc(C#N)cc4)cc3)cc2)cc1 | -2.1% (active) | 38.7% | 69.6 | 15% | 68.6% | 29.6% | 18.8% | 47.9% | 52.7% | 20.7% | 7.5% (active) | 34% | 6.82% (active) | 18.8% | 40.1% | 18.7% | –
3 | CC(=O)/C(=C/c1cccc(Cl)c1)C(=O)c1ccccc1 | 16.8% | 85.2% | 94.1 | 89.6% | 96.3% | 83% | 96.1% | 94.7% | 75.8% | 72.6% | 72.7% | 71.3% | 34% | 41.7% | – | 54.8% | 63.6%
4 | CCCCCCCCSC1=CC(=O)C(OC)=C(OC)C1=O | – | -9.18% (active) | 28 | 21.5% | 86.4% | 43.2% | -40.8% (active) | 63% | -27.1% (active) | 68.8% | 7.62% (active) | -60.5% (active) | 13.1% | -49.9% (active) | – | 29.5% | -76.6% (active)
5 | CCN(CC)CC(C)(C)C(=O)/C=C/c1ccccc1 | 39.4% | – | 52.4 | 63.3% | 74.8% | 74.1% | 37.7% | 75.5% | 46.8% | 46% | 40% | 35.4% | 5.47% (active) | 12.8% | 79.3% | 53.9% | –
6 | CCOC(=O)C(CC)n1c(=O)c2cc(OC)c(OC)cc2c2cnc3[nH]ccc3c21 (stereo not given) | – | 80% | 63.8 | 93.3% | 58.5% | 19.7% | 76.3% | 41.7% | 73.3% | 47.6% | 88.2% | 79.9% | 50.1% | 67.9% | 83.4% | 26% | 26.1%
7 | COc1ccc(-c2cn3c(-c4ccc(OC)cc4)cnc3c(Oc3ccc4c(C)cc(=O)oc4c3)n2)cc1 | 63.7% | 26.3% | 88 | -18.6% (active) | 90.6% | 70.6% | 46.6% | 57.6% | 29.9% | 29.2% | 37.2% | 39% | 44.2% | 33.9% | 77.1% | 43% | –
8 | CN1CCN(Cc2ccc(NC(=O)c3[nH]ncc3Nc3ncnc4sccc34)cc2)CC1 | -4.38% (active) | 12% | 21.2 | 10.2% | 31.4% | 23.6% | 3.42% (active) | -2.25% (active) | 16.4% | – | 25.8% | 6.8% (active) | 9.47% (active) | 6.91% (active) | -1.02% (active) | 5.21% (active) | 27.7%
9 | CSc1nc(NCCO)c(C#N)c(-c2cccc(N)c2)n1 | – | 98.8% | 96.2 | 96.4% | 93% | 92% | 113% | 96.5% | 99.8% | 98% | 105% | 103% | 94.7% | 98.9% | 109% | 99.4% | 87.8%
10 | O=C(/C=C/c1cccc(Br)c1)c1ccccc1 | 23.6% | 88.7% | 83.2 | 90.6% | 82.1% | 84.8% | 98.3% | 101% | 103% | 76.6% | 80.9% | 69.9% | 12.6% | 47.1% | 96.4% | 70.9% | –
11 | CN1Cc2c(cc(CN3CCCCC3)n2C)C(c2ccc(Br)cc2)C1 (stereo not given) | 81.4% | 96.9% | 96.1 | 86.6% | 93.7% | 96.3% | 95.4% | 76.3% | – | 83.1% | 65.5% | 90.8% | – | 61.8% | 84.2% | 94.5% | –
12 | O=C(CO[N+](=O)[O-])Nc1ccc(C(=O)/C=C/c2ccc(Cl)cc2)cc1 | -14.2% (active) | 27.2% | 66.9 | 76.1% | 89.3% | -26% (active) | 0.332% (active) | 89.7% | – | 18.9% | -2.76% (active) | -61.8% (active) | – | -49.2% (active) | -61.3% (active) | -60.6% (active) | 55.5%
13 | COCCOc1ccc(-c2nc3ccc(-c4nc5ccc(N6CCN(C)CC6)cc5[nH]4)cc3[nH]2)cc1 | 28.4% | – | 45.3 | 14.1% | 7.92% (active) | 28.3% | 2.47% (active) | -3.7% (active) | 100% | -30.5% (active) | -43.6% (active) | 4.55% (active) | – | -57.6% (active) | -52.7% (active) | 46.2% | 2.28% (active)
14 | O=C1C(=O)N(CCCCn2cc(CO)nn2)c2ccccc21 | 99.3% | 102% | 98.6 | 99.2% | 100% | 106% | 115% | 98.8% | 100% | 115% | 98.9% | 99.7% | 100% | 95.5% | 107% | 101% | –
15 | COc1cc(-c2c3c(nc4c2c(C)nn4-c2ccccc2)-c2ccccc2C(=O)C3=O)cc(OC)c1OC | 55.2% | 80.1% | 103 | 78.5% | 104% | 94.9% | -29.4% (active) | 111% | 79.7% | 68.4% | -0.815% (active) | 86.2% | 57.7% | 51.5% | 71.1% | 80.8% | –
16 | C=CCSc1nnc(-c2ccc(C(C)(C)C)cc2)n1-c1cccc(C(F)(F)F)c1 | 17.4% | 32.1% | 77.3 | 44.4% | 61.5% | 54.5% | 40.9% | 45.5% | 22.9% | 19.3% | 52.5% | 46.2% | 12.1% | 13.3% | 51.1% | 27.1% | –
17 | Cc1nc2nc(N)nc(N)c2nc1C | 100% | 96.2% | 93.6 | 96.4% | 103% | 108% | 98% | 99.6% | 102% | 89.4% | 99.5% | 100% | – | 94.3% | 99% | 102% | 91.2%
18 | C[C@@H]1CC[C@@H]2[C@@H]1[C@H](OC(=O)/C=C/c1ccccc1)[C@]1(c3ccccc3)C[C@@H](OC(=O)CO)[C@@]2(C)O1 | 97.7% | 54.3% | 99.8 | 103% | 96.1% | 93.6% | 103% | -20% (active) | 62.1% | 17.1% | 99.2% | 96.6% | 84.3% | 89.5% | 99.4% | 96% | –
19 | NCCN1CCN(c2nccc(-c3ccc4ccccc4c3)n2)CC1 | 5.16% (active) | 71.3% | 73.8 | 78.7% | 88.6% | 51.2% | 73.8% | 63.9% | – | 82.2% | -26.4% (active) | -37.9% (active) | 51.2% | 3.52% (active) | 14% | 48.1% | 43.1%
20 | Cc1[nH]n(-c2ccccc2)c2nc3nncc3c(-c3ccc(Cl)cc3)c12 | 80.6% | 89.8% | 99.1 | 107% | 105% | 124% | 121% | 110% | 93.6% | 111% | 98.1% | 93.3% | – | 93.9% | 109% | 97% | 93.6%
21 | COc1ccc2nc3cc(Cl)ccc3c(N3CCN(c4ccnc(N5CCOCC5)n4)CC3)c2c1 | – | 59.2% | 83.8 | 55.6% | 85.5% | 77.8% | 4.76% (active) | 99.2% | 73.2% | 93.1% | 57% | 3.94% (active) | -82% (active) | 1.63% (active) | 12.9% | 53.2% | -37.9% (active)
22 | CCOC(=O)CC(=O)c1c(C)cc(C)cc1C | 90.3% | 102% | 84.1 | 113% | 105% | 108% | 117% | 91.7% | 102% | 93.5% | 98.6% | 103% | 97.5% | 91.2% | – | 95.5% | –
